Assay [1] has as its system Zika virus NS2B-NS3 protease (unlinked complex). As to the kind of experiment: Primary screen GU Rhodamine qHTS for Zika virus inhibitors: Unlinked NS2B-NS3 protease assay (AID 1347159). Further: nearly all actives have a fitted effect of over 60% in size. The essentials:
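Enzyme 25 nM in Tris-HCl pH 8.0 + 0.01% Tween 20; compounds up to 114 microM, 15 min RT dark; + Rhod110 substrate 1.5 microM; read t0 and 15 min; delta fluorescence → % inhibition → 4-parameter Hill fit.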

Assay [2] concerns Zika virus NS2B-NS3 protease (linked construct). As to the kind of experiment: Primary screen NINDS Rhodamine qHTS for Zika virus inhibitors (AID 1347160). Further: nearly all actives have a fitted effect of over 55% in size. The essentials:
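Enzyme (25 nM, linked NS2B-NS3) was preincubated 15 min with compound in 10 mM Tris-HCl pH 8.0, 0.01% Tween 20. Rhodamine110 substrate (1.5 microM) was then added and fluorescence read at start and after 15 min.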
In general terms: In qHTS, concentration-response curves come from the screen itself.

The target of assay [3] is Calcium and integrin-binding protein 1 (Homo sapiens) (UniProt Q99828). The assay can be described thus: Primary qHTS for Identification of Calcium Integrin Binding Protein 1 (CIB1) Competitor (AID 1508620). Further: top concentration of the series differs between compounds. An outline of the steps: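 Fluorescence polarization competition: GST-tagged CIB1 (1 uM final) preincubated with compound 15 min at room temperature, then FITC-labelled alphaIIb peptide (100 nM final) added. After 15 min at room temperature, polarization read at Ex 480/Em 540.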

The target of assay [4] is Glutathione peroxidase 1 (Homo sapiens) (UniProt P07203). As to the kind of experiment: Primary qHTS Assay for Inhibitors of Recombinant Selenoprotein Glutathione Peroxidase 1 (GPX1) (AID 1845191). Further: nearly all actives have a fitted effect of over 65% in size. An outline of the steps:
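GR-coupled readout: NADPH consumption tracked by fluorescence, ex 340/em 450 nm, at t=0 and after 15 min at RT. Final mix 10 nM GPX1, 1 mM GSH, 0.5 mM CHP, 0.5 mM NADPH, 100 nM GR, 0.01% BSA, following 30 min enzyme–compound preincubation.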

In assay [5] the target is Luciferin 4-monooxygenase (Photinus pyralis) (UniProt P08659). The assay can be described thus: Primary firefly luciferase (FLuc) qHTS assay for identification of artifact compounds. (AID 1845220). Further: nearly all actives have a fitted effect of over 60% in size. The note with it: outcome: dose series up to 54.1 µM unless noted. An outline of the steps: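 Enzymatic FLuc inhibition assay: compounds pre-exposed to luciferin/ATP (10 uM each) for 15 min, then purified P. pyralis enzyme at 10 nM added. Read-out: luminescence at 5 min.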

Assay [6] in a line: Primary fluorescence-based thiol-reactive (MSTI) qHTS assay for identification of artifact compounds. (AID 1845221).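 Further: thiol-reactive compounds lower the probe fluorescence signal; nearly all actives have a fitted effect of over 65% in size.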 The essentials:
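Curve-fitted percent inhibition (4-parameter Hill) derived from fluorescence, Ex 525/Em 598 nm, scaled with Acetyl-MSTI and MSTI; 1 h incubation at room temperature.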

Assay [7] has as its system Nanoluciferase (engineered Oplophorus gracilirostris luciferase). The assay can be described thus: Primary Nanoluciferase (NLuc) qHTS assay for identification of artifact compounds. (AID 1845222).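 Further: NLuc secreted into diluted conditioned medium of S16 cells.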 An outline of the steps: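 S16 cell supernatant NLuc, 1:55; cpds qHTS; 15 min RT dark; Nano-Glo substrate 1:100, 5 min; luminescence; Hill fit of % inhibition.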
Assay [8] is described as follows: Primary redox qHTS assay for identification of artifact compounds. (AID 1845223). The essentials: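 Redox-cycling detection via DTT (250 uM final) oxidation coupled to Amplex Red (25 uM)/HRP (250 mU/mL) in HBSS. 15 min preincubation plus 30 min after DTT, room temperature. Ex/Em 525/598 nm; 4-parameter Hill fit against DMSO and 10 uM DA3003.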
A further assay relates to NIH3T3. As to the kind of experiment: Cytotoxic Profiling of Annotated Libraries Using Quantitative High-Throughput Screening (AID 1296008). Further: potency means the concentration at half of the fitted maximal effect; nearly all actives have a fitted effect of over 60% in size. The following applies: Five cell lines viability, CellTiter-Glo ATP luminescence, 48-72 h; max response: stronger effect = lower value. The essentials: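 Cells exposed to compounds for 48 or 72 hr at 37 degrees Celsius. Viability read as ATP-coupled luminescence with CellTiter-Glo after 10 min at room temperature.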
Background: Cellular ATP, detected with luciferase, serves as a proxy for viable cell number.

Another assay has as its system C33A. The assay can be described thus: Primary qHTS to identify gynecologic anti-cancer compounds using libraries of approved drugs and bioactive compounds (AID 1345084). Further: nearly all actives have a fitted effect of over 55% in size. The following applies: Gynecologic cancer cell panel viability, ATPlite luminescence, 48 h; series mostly up to 57.5 µM. The essentials:
(§1)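 Cytotoxicity screen measuring ATP content by luciferase luminescence. Each compound is applied at five concentrations for 48 h at 37 C with 5% CO2.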

A further assay relates to CAOV3. Described as above. The following applies: Gynecologic cancer cell panel viability, ATPlite luminescence, 48 h; series mostly up to 57.5 µM. An outline of the steps:
as §1

Another assay concerns CASKI. Described as above. The following applies: Gynecologic cancer cell panel viability, ATPlite luminescence, 48 h; series mostly up to 57.5 µM. An outline of the steps: as §1
Another assay has as its system HeLa. Described as above. The following applies: Gynecologic cancer cell panel viability, ATPlite luminescence, 48 h; series mostly up to 57.5 µM. An outline of the steps: as §1
The subject of the next assay is JEG-3. Described as above. The following applies: Gynecologic cancer cell panel viability, ATPlite luminescence, 48 h; series mostly up to 57.5 µM. The essentials: as §1
Another assay deals with OV90. The description is as above. The note with it: Gynecologic cancer cell panel viability, ATPlite luminescence, 48 h; series mostly up to 57.5 µM. An outline of the steps:
as §1

In the next assay the test system is SKOV3. The assay is described as above. The following applies: Gynecologic cancer cell panel viability, ATPlite luminescence, 48 h; series mostly up to 57.5 µM. An outline of the steps: as §1
In a further assay the test system is Tov-21-G. The assay is described as above. The following applies: Gynecologic cancer cell panel viability, ATPlite luminescence, 48 h; series mostly up to 57.5 µM. The essentials: as §1
The test system of a further assay is CRL-7250. The assay can be described thus: qHTS assay to identify novel small-molecules to repurpose for Merkel cell carcinoma treatment (AID 1296009). Further: nearly all actives have a fitted effect of over 60% in size. The following applies: MCC and control cell lines, CellTiter-Glo viability, 72 h; series mostly up to 92 µM. The essentials:
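Dose-response viability screen; 72 hr exposure at 37 degree celsius; CellTiter-Glo added, 10 min room temperature, luminescence read; RLUs scaled between no-cell and DMSO wells.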

SMILES strings stand for the structures. Records with an inconclusive call do not appear. Activity calls are given as the source filed them. The call rests on the fitted dose curve; in most records, active means well fitted curve in the direction sought with a large enough effect; inconclusive means small, poorly fitted or top-dose-only effect, or another doubt; inactive means no such curve, though single readings can be large; an effect the other way counts as inactive or inconclusive.

Sequence of Glutathione peroxidase 1 (Homo sapiens) (P07203 whole entry, looked up): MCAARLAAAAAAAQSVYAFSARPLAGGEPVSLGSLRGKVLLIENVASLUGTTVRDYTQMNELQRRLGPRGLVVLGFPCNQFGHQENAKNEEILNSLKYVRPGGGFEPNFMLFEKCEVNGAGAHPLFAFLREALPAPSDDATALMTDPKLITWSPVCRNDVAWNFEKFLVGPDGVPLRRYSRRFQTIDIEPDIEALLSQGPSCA
Sequence of Calcium and integrin-binding protein 1 (Homo sapiens) (Q99828 whole entry, looked up): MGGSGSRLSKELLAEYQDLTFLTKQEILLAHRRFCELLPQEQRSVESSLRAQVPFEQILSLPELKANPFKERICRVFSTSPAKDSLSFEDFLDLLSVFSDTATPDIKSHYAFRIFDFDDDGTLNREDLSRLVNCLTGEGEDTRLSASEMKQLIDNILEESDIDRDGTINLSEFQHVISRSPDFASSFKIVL

For `CC1=CC(=O)[C@@H](O)[C@]2(C)C3[C@@H](O)[C@@H]4OC(=O)[C@@H]([C@H]4C)[C@]3(C)C(=O)[C@H](O)[C@@H]12` (some centres not stated), the Potency entry in [1], in assay [2], in [3], in assay [4], in assay [6] and in assay [7] was “inactive” in each case. Also, the Potency entry (in assay [8]; in the assay on C33A; in the assay on CAOV3; in the assay on CASKI; with HeLa; in the assay on JEG-3) was “inactive” throughout. Moreover, the Potency entry in the assay on OV90, with SKOV3 and with Tov-21-G was “inactive” in each case. Also, the outcome in [5] was inactive. Also, the Potency in the assay on NIH3T3 was 2550 nM (active).

For `C=C1CC2C3(C)C(O)CC(=O)C(C)(C)C3C(OC(C)=O)C(OC(C)=O)C2(C)C2C(=O)OC(C)(C(=O)OC)C(=O)C12C` (configuration not stated), in the assay on CRL-7250, the Potency entry was “inactive”.

For the compound `CCOC(=O)[C@H](CCc1ccccc1)N[C@@H](C)C(=O)N1C2CCCCC2C[C@H]1C(=O)O` (some centres not stated), in the assay with CRL-7250, the Potency result was “inactive”.

Take `O=C(NCc1ccc(OC(F)(F)F)cc1)C1c2ccccc2C(=O)N1C1CCOCC1` (configuration not stated): in the assay with CRL-7250, the Potency entry is “inactive”.

As for `CC(C)(C)C1CCN(C(=O)n2ncc(C(O)(c3ccccc3)c3ccccc3)n2)CC1`, in the assay with CRL-7250, the Potency entry was “inactive”.

For the compound `CCC(C)C(=O)O[C@@H]1[C@@H](O)[C@@H](O[C@H]2O[C@H](CO)[C@@H](O)[C@H](O)[C@H]2O)O[C@H](CO)[C@H]1O` (some centres not stated), in the assay on CRL-7250, the Potency entry was “inactive”.

(Values after PubChem BioAssay (NCATS).)
